# Screening results from PubChem BioAssay.
# Hits are enriched below; roughly 12% of the tested compounds scored in any of these assays.
# BAZ2B inh – qHTS Assay for Inhibitors of BAZ2B; AlphaScreen BAZ2B-H3K14Ac peptide displacement; Potency, µM (titrated, usually from 114 µM), inactives show top-dose activity change, negative = inhibition, hits mostly inhibitors; 4.4% of 360,000 active; further: on the % scale 0 is the no-effect control and ±100 the full control effect; nearly all actives have a fitted effect of over 60% in size
#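 BAZ2B 50 nM plus b-H3(5-23)K14Ac 50 nM, PBS pH 7.4/0.01% Tween-20, 30 min RT; compound added (max 110 uM), 30 min RT; streptavidin donor/Ni-chelate acceptor beads 10 ug/mL final, 20 min dark; AlphaScreen read.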
# G9a inh – qHTS Assay for Inhibitors of Histone Lysine Methyltransferase G9a; Histone-lysine N-methyltransferase EHMT2 (Homo sapiens), Q96KQ7; G9a H3K9 monomethylation, AlphaScreen, 2 h; Potency, µM (highest dose often 102 µM), inactives show at the highest dose activity, negative = inhibition, hits mostly inhibitors; 8.8% of 350,000 active; AID 504332, 2011; further: on the % scale 0 is the no-effect control and ±100 the full control effect; nearly all actives have a fitted effect of over 75% in size
# Target sequence (Q96KQ7 913-1193 limits assumed): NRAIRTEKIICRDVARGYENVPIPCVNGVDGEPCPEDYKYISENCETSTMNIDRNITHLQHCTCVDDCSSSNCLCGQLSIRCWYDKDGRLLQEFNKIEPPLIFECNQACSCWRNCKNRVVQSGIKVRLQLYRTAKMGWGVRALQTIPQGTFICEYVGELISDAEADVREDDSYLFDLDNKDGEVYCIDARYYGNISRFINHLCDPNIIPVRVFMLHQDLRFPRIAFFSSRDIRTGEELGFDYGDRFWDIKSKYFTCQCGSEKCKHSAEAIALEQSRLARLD
#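 Compounds were preincubated with 20 nM G9a for 15 min, after which biotinylated H3K9 peptide (500 nM) and SAM (20 uM) started a 2 h room-temperature reaction. Monomethylated product was quantified by antibody-based AlphaScreen chemiluminescence.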
# PLK1 PBD inh – qHTS for Inhibitors of PLK1-PDB (polo-like kinase 1 - polo-box domain): Primary Screen; Serine/threonine-protein kinase PLK1 (Homo sapiens), P53350; Plk1 PBD binding of FITC phosphopeptide, fluorescence polarization; Potency, µM, for the others: max response, negative = inhibition, usual class: inhibitors; 2.8% of 360,000 active; AID 720504, 2013; further: series mostly up to about 57 µM; on the % scale 0 is the no-effect control and ±100 the full control effect; nearly all actives have a fitted effect of over 65% in size
# JMJD2A Tudor – qHTS Assay for Inhibitors of JMJD2A-Tudor Domain | AlphaScreen JMJD2A-Tudor / H3K4me3 peptide binding | 4.4% of 390,000 active | Potency, µM (titrated, usually from 114 µM), without a hit: top-dose activity change, negative = inhibition, actives largely listed as inhibitors | Lysine-specific demethylase 4A (Homo sapiens), O75164 | AID 504339, 2011; further: on the % scale 0 is the no-effect control and ±100 the full control effect; nearly all actives have a fitted effect of over 50% in size
# HP1b chromo inh – HTS for Inhibitors of HP1-beta Chromodomain Interactions with Methylated Histone Tails; Chromobox protein homolog 1 (Homo sapiens), P83916; AlphaScreen HP1-beta / biotin-H3K9me3 peptide binding; Potency, µM (highest dose often 114 µM), for inactives: at the highest dose activity change, negative = inhibition, most hits filed as inhibitors; 0.56% of 390,000 active; further: nearly all actives have a fitted effect of over 70% in size
# Target sequence (P83916 whole entry, looked up): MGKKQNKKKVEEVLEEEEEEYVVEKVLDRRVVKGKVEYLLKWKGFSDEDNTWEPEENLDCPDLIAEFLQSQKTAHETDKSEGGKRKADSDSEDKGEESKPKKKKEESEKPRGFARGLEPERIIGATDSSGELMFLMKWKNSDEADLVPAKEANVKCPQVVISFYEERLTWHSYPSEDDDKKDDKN
#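 HP1-beta protein (50 nM final) preincubated 30 min at room temperature with biotinylated H3(1-18)K9me3 peptide (50 nM) in PBS pH 7.4, 0.01% Tween-20, then compound added for 30 min. AlphaScreen streptavidin donor/nickel chelate acceptor beads (10 ug/mL final), 30 min dark, luminescence read.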
# Sfp PPTase inh – qHTS Assay for Inhibitors of Bacillus subtilis Sfp phosphopantetheinyl transferase (PPTase); 4'-phosphopantetheinyl transferase ffp (Bacillus subtilis), Q9F4F7; AID 1490, 2009; Biochemical Sfp PPTase activity, qHTS; Potency, µM, for inactives: largest response in the series, negative = inhibition, hits mostly inhibitors; 3.5% of 310,000 active;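 further: the enzyme is Sfp with the accession as filed and its product quenches rhodamine fluorescence; 0% = enzyme reaction without inhibitor and -100% = no enzyme wells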
#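 Fluorescence-quenching assay with 15 nM Sfp, 5 uM rhodamine-CoA and 12.5 uM BHQ-2-labelled ybbR peptide in pH 7.6 Hepes/MgCl2 buffer. Enzyme was pre-incubated with compound for 15 min at room temperature. Rate was taken from the 30-min fluorescence change (525/598 nm).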
# * = called active by the depositor; ? = inconclusive; / = no result given; [ ] = remark or other dose. The call rests on the fitted dose curve; in most records, active means well fitted curve in the direction sought with a large enough effect; inconclusive means small, poorly fitted or top-dose-only effect, or another doubt; inactive means no such curve, though single readings can be large; an effect the other way counts as inactive or inconclusive. Potency means the concentration at half of the fitted maximal effect.
SMILES,BAZ2B inh,G9a inh,PLK1 PBD inh,JMJD2A Tudor,HP1b chromo inh,Sfp PPTase inh
Cc1sc2nc(SCC(=O)Nc3cccc(C(=O)O)c3)[nH]c(=O)c2c1C,-6%,25µM*,?,-23%,-14%,/
CN(C)/C=C/C(=O)c1ccc(-n2cccc2)cc1,?,?,-4%,?,18%,3%
Cc1ccc2cc(CN(Cc3ccccc3)Cc3nnnn3C3CCCC3)c(=O)[nH]c2c1,4%,-7%[12.7 µM],2%,-27%,14%,-2%
S=C(NCc1ccco1)Nc1ccc(Br)cn1,10%,63%,?,-14%,16%,-11%
COc1cc2c(cc1OC)CN(Cc1ccc(C)cc1)CC2,-8%,/,-5%,-15%,26%,-1%
CN1CCN/C1=C(/C(Cl)=C(Cl)Cl)[N+](=O)[O-],-27%,13µM*,-7%,?,36%,-3%
O=C1N=c2ccccc2=C1c1sc(Nc2ccc(O)cc2)nc1O,56µM*,79µM*,-21%,?,21%,56µM*
O=c1oc2ccc(Cl)cc2nc1/C=C(\O)c1ccco1,35µM*,8.9µM*,62%,89µM*,21%,?
COc1ccc(CCN(C)CCc2ccc(OC)c(OC)c2)cc1OC,/,16µM*,-18%,-14%,28%,16%
CCC(C)c1ccc(-n2c(=O)c3ccccc3n3c(=S)[nH]nc23)cc1 (centres undefined),3%,1.1µM*,21µM*,-10%,-30%,?
CCN(CC)S(=O)(=O)c1ccc(O)c(NS(=O)(=O)c2ccccc2F)c1,-5%,1.4µM*,24µM*,-23%[57.1 µM],?,50µM*
Cc1nnc(NC2CCCCC2)[nH]c1=O,6%,-8%[59 µM],1%,5%,35%,2%
CC(=O)c1cccc(NC(=O)c2cc(-c3ccco3)nc3ccccc23)c1,-18%,50µM*,-30%,-25%,-2%,-10%
COC(=O)c1ccc(OCC(O)Cn2cnc3cc(C)c(C)cc32)cc1 (centres undefined),-17%,9%[59 µM],/,?,11%,/
CCOC(=O)C(=O)NCC(c1ccco1)S(=O)(=O)c1cccs1 (centres undefined),-15%,?,0%,11µM*,25%,/
CCc1ccccc1NC(=O)CSc1nc2n[nH]c(C)c2c(=N)n1-c1cccc(OC)c1,-17%,13%[59 µM],-13%,-29%,13%,-1%
CSC(SC)=C(C(C)=O)C(=O)c1ccc(C)cc1,-7%,?,-17%,-7%,21%,6%
O=C(CSC1=NS(=O)(=O)c2cc(Cl)ccc2N1)NCc1ccccc1,6%,-9%,1%,-4%,23%,/
CCCN(CC(=O)Nc1ccccc1C)C(=O)c1ccc2ccccc2n1,-16%,-46%,0%,0%,38%,/
Cc1ccc(NC(=O)CN2CCCN(S(=O)(=O)c3ccc(Br)s3)CC2)cc1,-3%,50µM*,-13%,-21%,36%,-3%
CCN(CCNCC(O)COc1ccccc1C(C)C)c1cccc(C)c1 (centres undefined),28µM*,10µM*,-3%,0.79µM*,?,45µM*
CCC(CC)c1nnc(NC(=O)c2c(-c3ccccc3)noc2C)s1,-2%,40µM*,?,-17%,14%,18%
CC(C)CC(=O)Nc1ncc([N+](=O)[O-])s1,-14%,/,11µM*,-34%,-32%,35µM*
CCc1ccc(NC2=CC(=O)C(=O)c3ccccc32)cc1,50µM*,4%[0.501 µM],-11%,45µM*,?,/
COC(=O)C(CC(=O)c1ccc(Br)cc1)n1cccn1 (centres undefined),1%,40µM*,-24%,-10%,8%,?
SMILES,BAZ2B inh,G9a inh,PLK1 PBD inh,JMJD2A Tudor,HP1b chromo inh,Sfp PPTase inh
COCC(=O)N1CCC2(CCCN(C(=O)Nc3ccc(OC)cc3)C2)CC1,/,-1%[12.7 µM],/,/,/,20%
CCOC(=O)c1cc(-c2ccc(F)cc2)n(CCC(=O)NCCc2ccc(C)cc2)c1C,-26%,?,/,?,-4%,/
COc1ccccc1N1CCN(c2ncnc3c2cnn3C)CC1,0%,-14%[59 µM],/,-17%,22%,/
CC(=O)N1c2ccccc2[C@@H](C)[C@@H]1C,1%,13%[0.501 µM],-2%,-6%,17%,/
COc1cc(C(=O)NCC(=O)OCC(=O)c2cccc3ccccc23)cc(OC)c1OC,-24%,71µM*,-16%,-4%,7%,17%
COc1ccc(OC)c(-n2c(=S)[nH]c3cc(C(=O)N4CCC(C(N)=O)CC4)ccc3c2=O)c1,0%,?,-1%,16µM*,57%,-24%
CCCCCCCCCCCCCCCCOCC(COP(=O)([O-])OCC[N+](C)(C)C)OC (centres undefined),/,26%[59 µM],/,/,/,5%
S=c1[nH]cc(-c2ccccc2)n1-c1ccccc1,?,0.89µM*,-18%,28µM*,-20%,45µM*
CSc1nnc(-c2ccccc2)n1N,-3%,-48%,-6%,4%,30%,1%
C(=C\c1ccncc1)/c1ccncc1,-6%,12%,-29%,-4%[11.4 µM],1%,14%
CCOC(=O)c1c(NC(=O)C2c3ccccc3Oc3ccccc32)sc(C)c1CC,-13%,11%[59 µM],/,-18%,23%,/
Cc1ccc(-n2c(-c3ccccc3)c[nH]c2=S)cc1,-10%,2.8µM*,?,11µM*,-5%,-22%
COC(=O)c1c(NC(=O)CCCOc2ccc(C(C)(C)C)cc2)sc2c1CCC(C)C2 (centres undefined),3%,5%[59 µM],/,-13%,21%,/
O=C(Oc1ccc2c3c(c(=O)oc2c1)CCCC3)c1ccco1,-22%,?,24µM*,-5%[11.4 µM],-5%,-9%
CCOc1cccc(=O)c2c(C)n(CC(=O)c3ccccc3)c(C)c12,-28%,?,-10%,-27%,79µM*,-24%
S=C(NCCCN1CCOCC1)Nc1cccc(-c2nnc3n2CCCCC3)c1,-12%,?,?,-3%,30%,?
COc1c(C)cccc1C(=O)NC(=S)Nc1cccc2nsnc12,-21%,45µM*,-23%,-2%,36%,?
